Experimental data taken from PubChem BioAssay AID2313 (Broad Institute, 2010).
Screen size: about 22,000 compounds; about 460 (2.1%) were called active. About 2% were inconclusive and are not listed. The entries come from a sample that favours actives as a whole. A number with no mark means an inactive call.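 The calls were made as follows: active = mean inhibition across valid replicates above about 65% (limit read from the data); inconclusive = mean under the limit, yet half or more replicates past it; inactive = the rest.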

Test: Hedgehog pathway signaling inhibitors, primary screen, luminescence, Shh-LIGHT2 cells, Gli-luciferase (AID 2313);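 also: pathway switched on by Shh-conditioned medium diluted 1 in 25 in low serum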
Settings: Shh-LIGHT2 Gli-luciferase reporter, 30 h; hits give high values

SMILES	inhibition
Cc1ccc(S(=O)(=O)Nc2cccc3c2O[C@@H](CN(C)S(=O)(=O)c2ccc(C)cc2)[C@H](C)CN([C@@H](C)CO)C3=O)cc1	-18.7%
Cc1ccc(S(=O)(=O)N(C)C[C@@H]2Oc3ccc(NS(=O)(=O)c4cn(C)cn4)cc3C(=O)N([C@@H](C)CO)C[C@H]2C)cc1	-8.67%
COC(NC(=O)c1ccccc1)(C(F)(F)F)C(F)(F)F	-45.7%
CCOc1cc(/C=C2\SCOC2=O)ccc1O	-11.1%
C[C@H](CO)N1C[C@H](C)[C@H](CN(C)S(=O)(=O)c2ccccc2)Oc2c(NC(=O)Nc3ccccc3)cccc2C1=O	14.8%
O=C1C(c2ccccc2)CCCC1c1ccccc1 (centres undefined)	22.1%
C[C@@H]1CN([C@H](C)CO)C(=O)c2cccc(NS(=O)(=O)c3ccc(F)cc3)c2O[C@H]1CN(C)Cc1ccc(Oc2ccccc2)cc1	23.1%
C[C@@H]1CN([C@H](C)CO)C(=O)c2cccc(NS(=O)(=O)c3ccc(Cl)cc3)c2O[C@H]1CN(C)C(=O)NC1CCCCC1	-17%
C[C@H]1CN([C@@H](C)CO)C(=O)c2cc(NC(=O)Nc3ccccc3)ccc2O[C@H]1CN(C)S(C)(=O)=O	-21%
CC(C)NC(=O)Nc1ccc2c(c1)C(=O)N([C@@H](C)CO)C[C@@H](C)[C@H](CN(C)Cc1ccc(C(=O)O)cc1)O2	-19.8%
COc1ccc(NC(=O)N(C)C[C@@H]2Oc3c(NC(=O)NC4CCCCC4)cccc3C(=O)N([C@H](C)CO)C[C@H]2C)cc1	-15.5%
COc1ccc(NC(=O)N(C)C[C@@H]2Oc3c(NC(=O)Nc4cccc5ccccc45)cccc3C(=O)N([C@@H](C)CO)C[C@H]2C)cc1	3.07%
C[C@H]1CN([C@@H](C)CO)C(=O)c2cc(NC(=O)Cc3cn(C)c4ccccc34)ccc2O[C@@H]1CN(C)Cc1ccc(Cl)c(Cl)c1	15.9%
Cc1ccc2nc(Nc3ccccc3)cc(C)c2c1	72.3% (active)
C=C1CCC2C(C)(C)C(O)CCC2(C)C1CC/C(C)=C/C(=O)O (centres undefined)	4.62%
C[C@H](CO)N1C[C@H](C)[C@H](CN(C)CC2CCCCC2)Oc2ccc(NC(=O)C3CCCCC3)cc2C1=O	21.2%
Cc1noc(C)c1S(=O)(=O)N(C)C[C@@H]1Oc2c(NS(=O)(=O)c3cn(C)cn3)cccc2C(=O)N([C@H](C)CO)C[C@@H]1C	-16%
Cc1ccc(S(=O)(=O)Nc2cccc3c2O[C@H](CN(C)S(=O)(=O)c2cn(C)cn2)[C@H](C)CN([C@H](C)CO)C3=O)cc1	21.4%
Cc1ccc(S(=O)(=O)Nc2ccc3c(c2)C(=O)N([C@@H](C)CO)C[C@H](C)[C@@H](CN(C)CC2CC2)O3)cc1	11.4%
C[C@H](CO)N1C[C@H](C)[C@H](CN(C)C(=O)Nc2ccc(C(F)(F)F)cc2)Oc2ccc(N(C)C)cc2CC1=O	-27.1%
CC[N+]1=C(C)C(C)(C)c2cc(-c3ccccc3)ccc21	32.5%
C[C@H](CO)N1C[C@H](C)[C@@H](CN(C)S(=O)(=O)c2ccc(Cl)cc2)Oc2ccc(NS(=O)(=O)c3cn(C)cn3)cc2C1=O	25.4%

SMILES	inhibition
COc1cc(/C=C2\Oc3cc(O)cc(O)c3C2=O)ccc1O	3.42%
COc1ccc(CCN=C2SCC(=O)N2Cc2ccccc2)cc1OC	13.3%
COc1ccc(NC(=O)N(C)C[C@@H]2Oc3c(NC(=O)c4ccc(-c5nccs5)cc4)cccc3C(=O)N([C@H](C)CO)C[C@@H]2C)cc1	20.7%
COc1ccc(NC(=O)Nc2ccc3c(c2)C(=O)N([C@@H](C)CO)C[C@H](C)[C@H](CN(C)CC2CCCCC2)O3)cc1	-5.89%
C[C@H](CO)N1C[C@H](C)[C@H](CN(C)Cc2ccc3c(c2)OCO3)Oc2c(cccc2N(C)C)C1=O	-27.6%
Oc1ccc(-n2cccc2)cc1	30.8%
Cc1ccc(S(=O)(=O)Nc2cccc3c2O[C@@H](CN(C)S(=O)(=O)c2c(C)noc2C)[C@@H](C)CN([C@H](C)CO)C3=O)cc1	-7.42%
CCOC(=O)c1nnn2c3ccccc3c(=O)n(C)c12	-16.2%
C[C@@H]1CN([C@H](C)CO)C(=O)c2cccc(NC(=O)c3nc4ccccc4s3)c2O[C@H]1CN(C)S(=O)(=O)c1ccc(Cl)cc1	11%
O=c1c2ccccc2c(-c2ccccc2)nn1Cc1ccccc1	9.85%
C[C@H]1CN([C@@H](C)CO)C(=O)c2cccc(NC(=O)c3ccncc3)c2O[C@H]1CN(C)C	-21.4%
C[C@H]1CN([C@@H](C)CO)C(=O)Cc2cc(NS(=O)(=O)c3cn(C)cn3)ccc2O[C@@H]1CN(C)C(=O)Nc1ccc2c(c1)OCO2	2.02%
Cc1ccc(S(=O)(=O)N(C)C[C@@H]2Oc3c(NC(=O)C4CC4)cccc3C(=O)N([C@H](C)CO)C[C@@H]2C)cc1	115% (active)
C[C@H]1CN([C@@H](C)CO)C(=O)Cc2cc(NC(=O)Nc3ccccc3)ccc2O[C@H]1CN(C)S(=O)(=O)c1cn(C)cn1	-32.8%
C[C@@H]1CCCCO[C@H](CN(C)C(=O)Nc2cccc3ccccc23)[C@@H](C)CN([C@H](C)CO)C(=O)c2cc(NC(=O)Nc3ccc4c(c3)OCO4)ccc2O1	-3.94%
COc1ccc(S(=O)(=O)Nc2ccc3c(c2)CC(=O)N([C@H](C)CO)C[C@@H](C)[C@@H](CN(C)S(=O)(=O)c2ccc(F)cc2)O3)cc1	-24.3%
O=C(NCCN1CCCCC1)Nc1cccc(Cl)c1	20.6%
CCCN(C)C[C@@H]1OCCCC[C@@H](C)Oc2ccc(NC(=O)CCCN(C)C)cc2C(=O)N([C@H](C)CO)C[C@@H]1C	-7.4%
C[C@H]1CN([C@@H](C)CO)C(=O)Cc2cc(NS(=O)(=O)c3cn(C)cn3)ccc2O[C@H]1CN(C)C(=O)Nc1ccc(F)cc1	6.67%
COc1ccc(S(=O)(=O)N(C)C[C@@H]2OCCCC[C@@H](C)Oc3ccc(NS(C)(=O)=O)cc3C(=O)N([C@H](C)CO)C[C@@H]2C)cc1	54.6%
C[C@H]1CN([C@@H](C)CO)C(=O)Cc2cc(NC(=O)C3CC3)ccc2O[C@H]1CN(C)S(=O)(=O)c1ccc(Cl)cc1	30.4%
O=C(CSc1nnc2n1CCCN2)c1ccccc1	-28.2%
